# Data published in publication PMC11006913.
# Substitutions are numbered along the chain they refer to.
# How the values were obtained:
# Experiment in all cases: PBM; 200 nM protein, PBS
# Conditions in all cases: dsDNA, one strand shown
# [1] = molecular target: ALX4 (Homo sapiens, UniProt Q9H161 200-286)
# [2] = molecular target: ALX4 (Homo sapiens, UniProt Q9H161 200-286, Q225E)
# [3] = molecular target: MSX2 (Homo sapiens, UniProt P35548 130-214, R199I)
# [4] = molecular target: MSX2 (Homo sapiens, UniProt P35548 130-214)
# MSX2 (Homo sapiens, UniProt P35548 130-214), sequence (P35548 130-214): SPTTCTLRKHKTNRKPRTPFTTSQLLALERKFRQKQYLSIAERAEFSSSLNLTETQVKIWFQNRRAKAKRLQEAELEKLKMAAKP
# [5] = molecular target: MSX2 (Homo sapiens, UniProt P35548 130-214, F161Y)
# MSX2 (Homo sapiens, UniProt P35548 130-214, F161Y), sequence (P35548 130-214 F161Y): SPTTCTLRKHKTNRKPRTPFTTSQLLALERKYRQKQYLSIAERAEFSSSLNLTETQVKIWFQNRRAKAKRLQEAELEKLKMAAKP
# [6] = molecular target: ALX1 (Homo sapiens, UniProt Q15699 118-204, L144V)
# ALX1 (Homo sapiens, UniProt Q15699 118-204, L144V), sequence (Q15699 118-204 L144V): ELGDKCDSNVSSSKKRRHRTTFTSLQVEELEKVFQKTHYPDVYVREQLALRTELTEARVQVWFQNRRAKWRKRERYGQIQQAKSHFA
# [7] = molecular target: PITX2 (Homo sapiens, UniProt Q99697 72-157)
# [8] = molecular target: ALX1 (Homo sapiens, UniProt Q15699 118-204, L144R)
# ALX1 (Homo sapiens, UniProt Q15699 118-204, L144R), sequence (Q15699 118-204 L144R): as the sequence (Q15699 118-204 L144V) above, with V27R counted along it
# [9] = molecular target: ALX1 (Homo sapiens, UniProt Q15699 118-204)
# ALX1 (Homo sapiens, UniProt Q15699 118-204), sequence (Q15699 118-204): as the sequence (Q15699 118-204 L144V) above, with V27L counted along it
# [10] = molecular target: T1, PAX4 (Homo sapiens, UniProt O43316 9-242, R200K)
# T1 sequence: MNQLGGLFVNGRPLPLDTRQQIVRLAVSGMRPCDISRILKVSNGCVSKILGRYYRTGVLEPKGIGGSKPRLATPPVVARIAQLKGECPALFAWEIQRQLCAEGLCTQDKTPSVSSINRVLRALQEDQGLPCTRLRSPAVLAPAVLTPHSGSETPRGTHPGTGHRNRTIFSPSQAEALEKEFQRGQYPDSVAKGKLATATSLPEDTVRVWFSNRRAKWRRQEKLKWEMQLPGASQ
# [11] = molecular target: PRRX1 (Homo sapiens, UniProt P54821 80-166, F113S)
# PRRX1 (Homo sapiens, UniProt P54821 80-166, F113S), sequence (P54821 80-166 F113S): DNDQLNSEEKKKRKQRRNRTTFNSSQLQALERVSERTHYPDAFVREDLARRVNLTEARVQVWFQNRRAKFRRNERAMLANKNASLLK
# [12] = molecular target: T2, PAX4 (Homo sapiens, UniProt O43316 9-242)
# T2 sequence: T1 sequence with K192R
# [13] = molecular target: T3, PAX4 (Homo sapiens, UniProt O43316 9-242, R200Q)
# T3 sequence: T1 sequence with K192Q
# [14] = molecular target: T4, PAX4 (Homo sapiens, UniProt O43316 9-242, F177V)
# T4 sequence: T1 sequence with F169V, K192R
# [15] = molecular target: T5, PAX4 (Homo sapiens, UniProt O43316 9-242, F177Y)
# T5 sequence: T1 sequence with F169Y, K192R
# [16] = molecular target: T6, PAX4 (Homo sapiens, UniProt O43316 9-242, R227W)
# T6 sequence: T1 sequence with K192R, R219W
# [17] = molecular target: PRRX1 (Homo sapiens, UniProt P54821 80-166)
# PRRX1 (Homo sapiens, UniProt P54821 80-166), sequence (P54821 80-166): as the sequence (P54821 80-166 F113S) above, with S34F counted along it
# [18] = molecular target: HOXA2 (Homo sapiens, UniProt O43364 129-215, R185T)
# HOXA2 (Homo sapiens, UniProt O43364 129-215, R185T), sequence (O43364 129-215 R185T): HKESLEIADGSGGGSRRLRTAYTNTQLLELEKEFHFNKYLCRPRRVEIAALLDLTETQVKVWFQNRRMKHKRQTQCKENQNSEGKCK
# [19] = molecular target: HOXA2 (Homo sapiens, UniProt O43364 129-215, R185K)
# HOXA2 (Homo sapiens, UniProt O43364 129-215, R185K), sequence (O43364 129-215 R185K): as the sequence (O43364 129-215 R185T) above, with T57K counted along it
# [20] = molecular target: HOXA2 (Homo sapiens, UniProt O43364 129-215, Y150S)
# HOXA2 (Homo sapiens, UniProt O43364 129-215, Y150S), sequence (O43364 129-215 Y150S): as the sequence (O43364 129-215 R185T) above, with Y22S, T57R counted along it
# [21] = molecular target: HOXA2 (Homo sapiens, UniProt O43364 129-215)
# HOXA2 (Homo sapiens, UniProt O43364 129-215), sequence (O43364 129-215): as the sequence (O43364 129-215 R185T) above, with T57R counted along it
# [22] = molecular target: T7, NKX2-6 (Homo sapiens, UniProt A6NCS4 118-204)
# T7 sequence: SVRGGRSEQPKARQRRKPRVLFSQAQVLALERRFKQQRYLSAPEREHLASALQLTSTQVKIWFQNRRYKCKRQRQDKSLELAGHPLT
# [23] = molecular target: T8, NKX2-6 (Homo sapiens, UniProt A6NCS4 118-204, F151L)
# T8 sequence: T7 sequence with F34L
# ALX4 (Homo sapiens, UniProt Q9H161 200-286, Q225E), sequence (Q9H161 200-286 Q225E): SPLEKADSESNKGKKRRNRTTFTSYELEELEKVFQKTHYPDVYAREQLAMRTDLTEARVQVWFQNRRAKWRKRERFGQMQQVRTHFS
# ALX4 (Homo sapiens, UniProt Q9H161 200-286), sequence (Q9H161 200-286): as the sequence (Q9H161 200-286 Q225E) above, with E26Q counted along it
# MSX2 (Homo sapiens, UniProt P35548 130-214, R199I), sequence (P35548 130-214 R199I): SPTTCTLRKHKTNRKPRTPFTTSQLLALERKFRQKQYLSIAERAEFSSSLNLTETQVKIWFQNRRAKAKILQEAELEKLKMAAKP
sequence,measurement,setting,value
AGGAGGCG,binding signal,[1],"8.14 upbm affinity estimate (log intensity, higher = more binding, comparable within an allelic series)"
same,binding signal,[2],"8.12 upbm affinity estimate (log intensity, higher = more binding, comparable within an allelic series)"
same,binding signal,[3],"9.45 upbm affinity estimate (log intensity, higher = more binding, comparable within an allelic series)"
same,binding signal,[4],"9.43 upbm affinity estimate (log intensity, higher = more binding, comparable within an allelic series)"
same,binding signal,[5],"9.49 upbm affinity estimate (log intensity, higher = more binding, comparable within an allelic series)"
ATAATACA,binding signal,[1],"11.1 upbm affinity estimate (log intensity, higher = more binding, comparable within an allelic series)"
same,binding signal,[2],"10.4 upbm affinity estimate (log intensity, higher = more binding, comparable within an allelic series)"
GAGGACTC,binding signal,[1],"8.06 upbm affinity estimate (log intensity, higher = more binding, comparable within an allelic series)"
same,binding signal,[2],"8.19 upbm affinity estimate (log intensity, higher = more binding, comparable within an allelic series)"
same,binding signal,[6],"6.41 upbm affinity estimate (log intensity, higher = more binding, comparable within an allelic series)"
same,binding signal,[7],"7.89 upbm affinity estimate (log intensity, higher = more binding, comparable within an allelic series)"
same,binding signal,[8],"6.53 upbm affinity estimate (log intensity, higher = more binding, comparable within an allelic series)"
same,binding signal,[9],"6.39 upbm affinity estimate (log intensity, higher = more binding, comparable within an allelic series)"
ATAATTTG,binding signal,[10],"11.6 upbm affinity estimate (log intensity, higher = more binding, comparable within an allelic series)"
same,binding signal,[11],"10.9 upbm affinity estimate (log intensity, higher = more binding, comparable within an allelic series)"
same,binding signal,[12],"12.1 upbm affinity estimate (log intensity, higher = more binding, comparable within an allelic series)"
same,binding signal,[13],"12 upbm affinity estimate (log intensity, higher = more binding, comparable within an allelic series)"
same,binding signal,[14],"10.5 upbm affinity estimate (log intensity, higher = more binding, comparable within an allelic series)"
same,binding signal,[15],"10.9 upbm affinity estimate (log intensity, higher = more binding, comparable within an allelic series)"
same,binding signal,[16],"11 upbm affinity estimate (log intensity, higher = more binding, comparable within an allelic series)"
same,binding signal,[17],"13.2 upbm affinity estimate (log intensity, higher = more binding, comparable within an allelic series)"
CCGCAGAC,binding signal,[1],"8.08 upbm affinity estimate (log intensity, higher = more binding, comparable within an allelic series)"
same,binding signal,[2],"8.21 upbm affinity estimate (log intensity, higher = more binding, comparable within an allelic series)"
same,binding signal,[18],"7.17 upbm affinity estimate (log intensity, higher = more binding, comparable within an allelic series)"
same,binding signal,[19],"10.2 upbm affinity estimate (log intensity, higher = more binding, comparable within an allelic series)"
same,binding signal,[20],"10.5 upbm affinity estimate (log intensity, higher = more binding, comparable within an allelic series)"
same,binding signal,[21],"6.96 upbm affinity estimate (log intensity, higher = more binding, comparable within an allelic series)"
GACTGGAC,binding signal,[1],"7.98 upbm affinity estimate (log intensity, higher = more binding, comparable within an allelic series)"
same,binding signal,[2],"8.14 upbm affinity estimate (log intensity, higher = more binding, comparable within an allelic series)"
same,binding signal,[6],"6.55 upbm affinity estimate (log intensity, higher = more binding, comparable within an allelic series)"
same,binding signal,[8],"6.42 upbm affinity estimate (log intensity, higher = more binding, comparable within an allelic series)"
same,binding signal,[9],"6.44 upbm affinity estimate (log intensity, higher = more binding, comparable within an allelic series)"
CCACATGG,binding signal,[1],"8.13 upbm affinity estimate (log intensity, higher = more binding, comparable within an allelic series)"
same,binding signal,[2],"8.32 upbm affinity estimate (log intensity, higher = more binding, comparable within an allelic series)"
same,binding signal,[22],"9.61 upbm affinity estimate (log intensity, higher = more binding, comparable within an allelic series)"
same,binding signal,[23],"9.23 upbm affinity estimate (log intensity, higher = more binding, comparable within an allelic series)"
